Laboratory results from PubChem BioAssay AID1159580 (chemical genetic matrix, 2015).
Values joined by “and” are separate entries in the source; they are usually repeats but may differ in a detail not shown here. Equal entries are not always repeated. About 2,000 (36%) of roughly 5,500 compounds were called active. Another 18% or so got no clear call; they are omitted. Rule as the data show it: active = normalized growth mostly below about 0.91 (no sharp cut-off); inconclusive = no clear call, values can overlap the other calls; inactive = mostly above about 0.92. This is one part of the list.

Test: chemical genetic growth profiling, strain panel (AID 1159580);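 also: tested at 20 µM; growth read once vehicle control cultures reached saturation at 30 °C; 1 = growth at the plate median or of vehicle wells; lower values mean less growth of the strain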
Conditions: S. cerevisiae deletion strains, growth OD

Measured: normalized growth

CO[C@@]12[C@@H]3NC3CN1C1=C(C(=O)C(N)=C(C)C1=O)[C@@H]2COC(N)=O (some centres not stated)
active: locus YCL061C, strain MRC1, active compounds read low 0.919
inactive: locus YAL013W, strain DEP1, active compounds read low 0.997 | locus YAL021C, strain ccr4, active compounds read low 0.98 | locus YAL026C, strain drs2, active compounds read low 0.969 | locus YAL030W, strain snc1, active compounds read low 0.989 | locus YBL061C, strain skt5, active compounds read low 0.964 | locus YBR009C, strain hhf1, active compounds read low 1 | locus YBR021W, strain FUR4, active compounds read low 0.995 | locus YBR023C, strain chs3, active compounds read low 0.962 | locus YBR171W, strain sec66, active compounds read low 0.958 | locus YBR229C, strain ROT2, active compounds read low 1 | locus YBR231C, strain swc5, active compounds read low 0.954 | locus YBR279W, strain paf1, active compounds read low 0.978 | locus YCL011C, strain gbp2, active compounds read low 0.95 | locus YCL016C, strain dcc1, active compounds read low 1.01 | locus YCL029C, strain bik1, active compounds read low 0.971 | locus YCL069W, strain vba3, active compounds read low 0.984 | locus YCR088W, strain abp1, active compounds read low 0.971 | locus YDL005C, strain med2, active compounds read low 0.972 | locus YDL035C, strain GPR1, active compounds read low 1 | locus YDL040C, strain nat1, active compounds read low 0.973 | locus YDL074C, strain BRE1, active compounds read low 1.04 | locus YDL101C, strain DUN1, active compounds read low 1.01 | locus YDL134C, strain PPH21, active compounds read low 1.01 | locus YDL185W, strain tfp1, active compounds read low 0.972 | locus YDL192W, strain arf1, active compounds read low 0.974 | locus YDR001C, strain nth1, active compounds read low 0.954 | locus YDR069C, strain doa4, active compounds read low 0.926 | locus YDR101C, strain arx1, active compounds read low 1 | locus YDR137W, strain rgp1, active compounds read low 0.955 | locus YDR150W, strain NUM1, active compounds read low 0.987 | locus YDR159W, strain sac3, active compounds read low 0.998 | locus YDR162C, strain NBP2, active compounds read low 1.05 | locus YDR195W, strain ref2 0.879 | locus YDR297W, strain sur2, active compounds read low 0.966 | locus YDR318W, strain mcm21, active compounds read low 0.977 | locus YDR334W, strain swr1, active compounds read low 0.934 | locus YDR335W, strain msn5, active compounds read low 0.963 | locus YDR388W, active compounds read low 0.982 | locus YDR392W, strain spt3, active compounds read low 1.06 | locus YDR502C, strain sam2, active compounds read low 1.01 | locus YEL003W, strain gim4, active compounds read low 0.973 | locus YEL037C, strain rad23, active compounds read low 0.975 | locus YEL061C, strain CIN8 (second series), active compounds read low 0.95 | locus YEL061C, strain CIN8, active compounds read low 0.998 | locus YER015W, strain faa2, active compounds read low 1 | locus YER016W, strain bim1, active compounds read low 1.01 | locus YER110C, active compounds read low 0.968 | locus YER111C, strain swi4, active compounds read low 0.981 | locus YER155C, strain BEM2 (second series), active compounds read low 0.962 | locus YER155C, strain BEM2, active compounds read low 0.993 | locus YER167W, strain BCK2, active compounds read low 0.994 | locus YFR010W, strain ubp6, active compounds read low 0.927 | locus YGL078C, strain dbp3, active compounds read low 0.996 | locus YGL086W, strain mad1, active compounds read low 0.963 | locus YGL167C, strain pmr1, active compounds read low 0.94 | locus YGL173C, strain kem1, active compounds read low 0.981 | locus YGL227W, strain vid30, active compounds read low 0.974 | locus YGL240W, strain doc1, active compounds read low 0.966 | locus YGL248W, strain PDE1, active compounds read low 1 | locus YGL253W, strain hxk2, active compounds read low 0.988 | locus YGR078C, strain PAC10, active compounds read low 1.04 | locus YGR135W, strain pre9, active compounds read low 1.02 | locus YGR229C, strain SMI1, active compounds read low 1.02 | locus YGR252W, strain gcn5, active compounds read low 0.943 | locus YHR013C, strain ard1, active compounds read low 0.985 | locus YHR027C, strain rpn1, active compounds read low 0.978 | locus YHR030C, strain SLT2, active compounds read low 0.993 and 0.988 | locus YHR079C, strain IRE1 (second series), active compounds read low 0.994 | locus YHR079C, strain IRE1, active compounds read low 0.957 | locus YHR094C, strain hxt1, active compounds read low 0.975 | locus YHR129C, strain ARP1, active compounds read low 1 | locus YHR142W, strain chs7, active compounds read low 0.987 | locus YHR200W, strain rpn10, active compounds read low 0.971 | locus YIL066C, strain RNR3, active compounds read low 0.998 | locus YIL073C, strain SPO22, active compounds read low 0.914 | locus YIL125W, strain kgd1, active compounds read low 0.996 | locus YIR030C, strain dcg1, active compounds read low 0.991 | locus YJL092W, strain hpr5, active compounds read low 0.936 | locus YJL095W, strain BCK1 (second series), active compounds read low 0.967 | locus YJL095W, strain BCK1, active compounds read low 1.04 and 0.999 | locus YJL115W, strain asf1, active compounds read low 0.968 | locus YJL129C, strain trk1, active compounds read low 0.96 | locus YJL134W, strain LCB3, active compounds read low 1 | locus YJL154C, strain vps35, active compounds read low 0.958 | locus YJL164C, strain tpk1, active compounds read low 1.01 | locus YJL166W, strain qcr8, active compounds read low 0.932 | locus YJL168C, strain set2, active compounds read low 0.983 | locus YJL187C, strain SWE1 (second series), active compounds read low 1.01 | locus YJL187C, strain SWE1, active compounds read low 0.98 | locus YJR043C, strain POL32, active compounds read low 0.98 | locus YJR066W, strain TOR1, active compounds read low 0.941
